Reference: publication PMC7862700, “An all-to-all approach to the identification of sequence-specific readers for epigenetic DNA modifications on cytosine”

Legend:
Assay in all cases: DAPPL (digital affinity profiling via proximity ligation, sequencing); 10 mM Tris-HCl pH 7.5, 50 mM NaCl, 1 mM DTT, 4% glycerol, room temperature, 30 min; GST-TFs on glutathione beads, 16-mer random dsDNA library, 0.1% formaldehyde crosslink after washing; high values mean tight binding
Settings in all cases: protein: recombinant; tags: N-terminal GST; dsDNA, one strand shown
[1] = biological target: T1, ELK1 (Homo sapiens, UniProt P19419 1-428)
T1 sequence: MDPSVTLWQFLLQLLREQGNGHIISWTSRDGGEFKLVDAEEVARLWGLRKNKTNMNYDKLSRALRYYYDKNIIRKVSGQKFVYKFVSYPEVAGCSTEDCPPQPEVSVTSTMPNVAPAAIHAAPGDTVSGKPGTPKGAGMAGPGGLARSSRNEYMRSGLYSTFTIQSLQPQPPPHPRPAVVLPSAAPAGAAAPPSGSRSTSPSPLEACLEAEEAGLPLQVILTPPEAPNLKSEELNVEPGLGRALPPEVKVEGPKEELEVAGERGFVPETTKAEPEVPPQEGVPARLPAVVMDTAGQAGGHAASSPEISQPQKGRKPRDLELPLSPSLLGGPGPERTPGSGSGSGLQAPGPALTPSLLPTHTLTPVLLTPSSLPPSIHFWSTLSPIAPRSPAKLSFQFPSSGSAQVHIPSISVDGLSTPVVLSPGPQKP
In short: (§1)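 Pools were built from human transcription factors expressed in yeast as GST fusions, captured on glutathione beads and DNA-barcoded, along with a tag-only sample. Incubation with 200 nmole of a 16-mer random double-stranded DNA library lasted 30 min at room temperature in Tris/NaCl/DTT/glycerol buffer, and was followed by washing, 0.1% formaldehyde crosslinking, proximity ligation, PCR amplification and Illumina NextSeq500 sequencing. Binding signal is the quotient of each hexamer's read frequency for a factor and its frequency for the tag-only sample.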

[2] = biological target: ELF1 (Homo sapiens, UniProt P32519 1-619)
ELF1, sequence (P32519 whole entry): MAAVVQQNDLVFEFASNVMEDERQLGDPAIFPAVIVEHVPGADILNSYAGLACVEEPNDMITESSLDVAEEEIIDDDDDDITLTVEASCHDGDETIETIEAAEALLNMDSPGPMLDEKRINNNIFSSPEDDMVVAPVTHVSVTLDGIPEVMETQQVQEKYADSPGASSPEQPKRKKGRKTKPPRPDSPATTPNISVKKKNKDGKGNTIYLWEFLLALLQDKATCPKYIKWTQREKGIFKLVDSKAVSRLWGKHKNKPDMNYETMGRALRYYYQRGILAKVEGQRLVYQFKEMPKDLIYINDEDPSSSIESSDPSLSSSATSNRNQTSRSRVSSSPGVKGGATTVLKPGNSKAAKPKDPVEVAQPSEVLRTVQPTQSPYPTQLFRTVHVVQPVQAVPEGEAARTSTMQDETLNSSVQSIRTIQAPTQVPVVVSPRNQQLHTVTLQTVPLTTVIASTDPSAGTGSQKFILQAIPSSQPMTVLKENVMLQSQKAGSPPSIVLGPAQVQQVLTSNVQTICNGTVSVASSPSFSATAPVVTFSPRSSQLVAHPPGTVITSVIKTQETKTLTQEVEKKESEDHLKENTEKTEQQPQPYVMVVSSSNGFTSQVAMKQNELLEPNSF
In short: as §1

[3] = biological target: T2, EHF (Homo sapiens, UniProt Q9NZC4 1-300)
T2 sequence: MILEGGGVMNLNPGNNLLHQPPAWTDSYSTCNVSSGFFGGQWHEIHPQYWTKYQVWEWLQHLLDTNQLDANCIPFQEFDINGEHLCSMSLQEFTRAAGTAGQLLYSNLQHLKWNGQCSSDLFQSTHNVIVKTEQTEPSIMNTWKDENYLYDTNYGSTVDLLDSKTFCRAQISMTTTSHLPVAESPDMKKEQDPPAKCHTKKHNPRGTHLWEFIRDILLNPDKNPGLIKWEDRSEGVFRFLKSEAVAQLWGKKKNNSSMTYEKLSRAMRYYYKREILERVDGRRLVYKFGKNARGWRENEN
In short: as §1

[4] = biological target: ETV5 (Homo sapiens, UniProt P41161 1-510)
ETV5, sequence (P41161 whole entry): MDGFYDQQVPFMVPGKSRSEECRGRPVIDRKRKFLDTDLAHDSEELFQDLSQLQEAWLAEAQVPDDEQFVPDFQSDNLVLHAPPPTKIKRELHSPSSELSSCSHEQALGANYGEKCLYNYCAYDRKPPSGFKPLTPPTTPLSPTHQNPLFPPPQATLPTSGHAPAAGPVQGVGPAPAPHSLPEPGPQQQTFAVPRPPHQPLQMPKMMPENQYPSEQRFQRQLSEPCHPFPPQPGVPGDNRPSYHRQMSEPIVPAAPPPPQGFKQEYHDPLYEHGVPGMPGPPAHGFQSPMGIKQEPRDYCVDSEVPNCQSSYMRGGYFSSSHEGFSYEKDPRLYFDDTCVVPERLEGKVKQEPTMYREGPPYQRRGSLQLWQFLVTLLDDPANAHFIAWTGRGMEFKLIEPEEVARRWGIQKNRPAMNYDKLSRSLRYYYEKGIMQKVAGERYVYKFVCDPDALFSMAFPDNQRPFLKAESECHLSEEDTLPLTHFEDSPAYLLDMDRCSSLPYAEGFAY
In short: as §1

[5] = biological target: ELF4 (Homo sapiens, UniProt Q99607 1-663)
ELF4, sequence (Q99607 whole entry): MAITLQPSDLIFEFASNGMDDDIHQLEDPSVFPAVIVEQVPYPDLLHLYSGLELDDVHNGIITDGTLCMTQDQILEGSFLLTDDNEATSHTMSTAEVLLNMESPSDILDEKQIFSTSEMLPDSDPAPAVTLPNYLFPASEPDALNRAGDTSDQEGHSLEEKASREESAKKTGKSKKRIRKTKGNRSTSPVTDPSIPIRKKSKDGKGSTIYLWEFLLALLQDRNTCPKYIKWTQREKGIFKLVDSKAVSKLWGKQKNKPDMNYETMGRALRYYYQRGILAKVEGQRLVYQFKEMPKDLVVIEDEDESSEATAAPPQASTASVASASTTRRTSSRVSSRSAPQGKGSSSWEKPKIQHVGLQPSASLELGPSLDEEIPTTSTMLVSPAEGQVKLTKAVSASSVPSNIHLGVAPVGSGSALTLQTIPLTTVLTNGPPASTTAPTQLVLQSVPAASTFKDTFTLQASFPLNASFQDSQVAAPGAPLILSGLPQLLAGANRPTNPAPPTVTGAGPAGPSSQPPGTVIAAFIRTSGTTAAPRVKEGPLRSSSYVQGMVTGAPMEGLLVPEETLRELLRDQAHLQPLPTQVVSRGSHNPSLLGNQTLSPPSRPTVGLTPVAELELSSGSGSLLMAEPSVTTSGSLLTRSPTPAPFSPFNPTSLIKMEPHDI
In short: as §1

[6] = biological target: T3, ELK4 (Homo sapiens, UniProt P28324-2 1-405)
T3 sequence: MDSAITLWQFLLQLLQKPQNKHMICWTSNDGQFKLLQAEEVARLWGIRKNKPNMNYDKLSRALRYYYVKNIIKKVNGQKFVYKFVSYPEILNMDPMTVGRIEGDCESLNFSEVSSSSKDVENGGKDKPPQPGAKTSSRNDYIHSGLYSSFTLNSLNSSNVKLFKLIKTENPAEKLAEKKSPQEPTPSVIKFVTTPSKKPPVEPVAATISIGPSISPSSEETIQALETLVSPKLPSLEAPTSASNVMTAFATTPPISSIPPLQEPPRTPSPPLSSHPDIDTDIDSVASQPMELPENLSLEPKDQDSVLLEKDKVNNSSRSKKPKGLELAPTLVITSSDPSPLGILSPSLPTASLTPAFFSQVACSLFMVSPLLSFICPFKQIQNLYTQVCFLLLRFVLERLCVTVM
In short: as §1

[7] = biological target: ETV1 (Homo sapiens, UniProt P50549 1-477)
ETV1, sequence (P50549 whole entry): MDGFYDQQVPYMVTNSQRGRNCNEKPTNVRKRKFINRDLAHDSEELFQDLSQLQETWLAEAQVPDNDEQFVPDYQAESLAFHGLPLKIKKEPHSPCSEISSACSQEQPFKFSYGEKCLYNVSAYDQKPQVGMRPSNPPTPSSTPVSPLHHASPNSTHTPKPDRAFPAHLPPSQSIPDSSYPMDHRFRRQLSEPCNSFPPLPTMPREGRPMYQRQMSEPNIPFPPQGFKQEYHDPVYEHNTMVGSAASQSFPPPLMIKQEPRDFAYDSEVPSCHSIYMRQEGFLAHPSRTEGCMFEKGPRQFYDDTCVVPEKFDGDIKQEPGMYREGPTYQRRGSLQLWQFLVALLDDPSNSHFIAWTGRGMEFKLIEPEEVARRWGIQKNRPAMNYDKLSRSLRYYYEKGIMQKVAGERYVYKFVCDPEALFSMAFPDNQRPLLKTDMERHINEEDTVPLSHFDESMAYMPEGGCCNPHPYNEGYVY
In short: as §1

[8] = biological target: T4, ETV7 (Homo sapiens, UniProt Q9Y603 1-341)
T4 sequence: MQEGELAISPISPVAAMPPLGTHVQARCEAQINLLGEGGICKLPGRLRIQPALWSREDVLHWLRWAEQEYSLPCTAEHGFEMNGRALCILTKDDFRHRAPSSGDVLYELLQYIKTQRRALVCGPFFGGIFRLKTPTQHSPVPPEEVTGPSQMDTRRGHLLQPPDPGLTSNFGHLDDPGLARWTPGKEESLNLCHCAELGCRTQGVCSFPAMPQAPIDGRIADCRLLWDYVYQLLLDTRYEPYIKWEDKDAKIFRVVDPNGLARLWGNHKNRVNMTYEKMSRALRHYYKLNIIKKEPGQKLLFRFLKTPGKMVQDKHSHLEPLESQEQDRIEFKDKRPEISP
In short: as §1

[9] = biological target: T5, ETV3 (Homo sapiens, UniProt P41162-2 1-143)
T5 sequence: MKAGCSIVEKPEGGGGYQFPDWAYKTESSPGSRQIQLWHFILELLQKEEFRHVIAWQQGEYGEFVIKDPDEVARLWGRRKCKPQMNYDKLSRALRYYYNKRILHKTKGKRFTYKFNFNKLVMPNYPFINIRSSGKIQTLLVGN
In short: as §1

[10] = biological target: T6, GABPA (Homo sapiens, UniProt Q06546 1-454)
T6 sequence: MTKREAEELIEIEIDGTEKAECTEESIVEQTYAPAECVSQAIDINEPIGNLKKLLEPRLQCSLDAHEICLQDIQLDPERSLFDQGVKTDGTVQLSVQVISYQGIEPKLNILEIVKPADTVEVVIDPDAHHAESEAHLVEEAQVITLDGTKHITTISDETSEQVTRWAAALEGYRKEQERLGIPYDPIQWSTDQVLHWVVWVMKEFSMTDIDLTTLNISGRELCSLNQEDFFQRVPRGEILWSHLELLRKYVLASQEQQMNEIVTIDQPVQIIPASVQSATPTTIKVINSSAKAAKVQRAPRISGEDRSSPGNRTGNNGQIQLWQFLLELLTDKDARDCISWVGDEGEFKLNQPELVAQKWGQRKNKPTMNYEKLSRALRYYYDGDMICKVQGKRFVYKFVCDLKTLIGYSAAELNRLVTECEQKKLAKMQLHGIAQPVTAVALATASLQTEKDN
In short: as §1

Row | Sequence | binding signal [1] | binding signal [2] | binding signal [3] | binding signal [4] | binding signal [5] | binding signal [6] | binding signal [7] | binding signal [8] | binding signal [9] | binding signal [10]
1 | TAGCGT | 1 fold enrichment (6-mer frequency, TF over GST control) | 1.02 fold enrichment (6-mer frequency, TF over GST control) | 1 fold enrichment (6-mer frequency, TF over GST control) | 1.03 fold enrichment (6-mer frequency, TF over GST control) | 1.02 fold enrichment (6-mer frequency, TF over GST control) | 1.07 fold enrichment (6-mer frequency, TF over GST control) | 1.03 fold enrichment (6-mer frequency, TF over GST control) | 1 fold enrichment (6-mer frequency, TF over GST control) | 1.04 fold enrichment (6-mer frequency, TF over GST control) | 
2 | GACTTA |  |  | 1.04 fold enrichment (6-mer frequency, TF over GST control) | 1.01 fold enrichment (6-mer frequency, TF over GST control) |  | 1 fold enrichment (6-mer frequency, TF over GST control) |  |  | 1.02 fold enrichment (6-mer frequency, TF over GST control) | 1.03 fold enrichment (6-mer frequency, TF over GST control)
3 | CGAAGG |  |  | 1.03 fold enrichment (6-mer frequency, TF over GST control) | 1.05 fold enrichment (6-mer frequency, TF over GST control) |  | 1.06 fold enrichment (6-mer frequency, TF over GST control) |  |  |  | 1 fold enrichment (6-mer frequency, TF over GST control)
